Compound activity: PubChem, National Center for Advancing Translational Sciences (NCATS)
This is a sample that favours compounds with a hit; in the whole collection about 12% have one here.
G9a block = qHTS Assay for Inhibitors of Histone Lysine Methyltransferase G9a; AID 504332, 2011; Histone-lysine N-methyltransferase EHMT2 (Homo sapiens), Q96KQ7; Potency, µM (top dose mostly 102 µM), hits mostly inhibitors; actives 8.8% (n = 350,000); G9a H3K9 monomethylation, AlphaScreen, 2 h; note: nearly all actives have a fitted effect of over 75% in size
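Using a bead-based AlphaScreen, monomethylated H3K9 product from 2 h room-temperature reactions (G9a 20 nM, peptide 500 nM, SAM 20 uM) was detected with 0.5 ug/mL rabbit anti-H3K9me1 antibody.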
JMJD2A Tudor = qHTS Assay for Inhibitors of JMJD2A-Tudor Domain; AlphaScreen JMJD2A-Tudor / H3K4me3 peptide binding; Potency, µM (titrated, usually from 114 µM), most hits filed as inhibitors; actives 4.4% (n = 390,000); note: nearly all actives have a fitted effect of over 50% in size
Target sequence (O75164 whole entry, looked up, the tested form may be a part): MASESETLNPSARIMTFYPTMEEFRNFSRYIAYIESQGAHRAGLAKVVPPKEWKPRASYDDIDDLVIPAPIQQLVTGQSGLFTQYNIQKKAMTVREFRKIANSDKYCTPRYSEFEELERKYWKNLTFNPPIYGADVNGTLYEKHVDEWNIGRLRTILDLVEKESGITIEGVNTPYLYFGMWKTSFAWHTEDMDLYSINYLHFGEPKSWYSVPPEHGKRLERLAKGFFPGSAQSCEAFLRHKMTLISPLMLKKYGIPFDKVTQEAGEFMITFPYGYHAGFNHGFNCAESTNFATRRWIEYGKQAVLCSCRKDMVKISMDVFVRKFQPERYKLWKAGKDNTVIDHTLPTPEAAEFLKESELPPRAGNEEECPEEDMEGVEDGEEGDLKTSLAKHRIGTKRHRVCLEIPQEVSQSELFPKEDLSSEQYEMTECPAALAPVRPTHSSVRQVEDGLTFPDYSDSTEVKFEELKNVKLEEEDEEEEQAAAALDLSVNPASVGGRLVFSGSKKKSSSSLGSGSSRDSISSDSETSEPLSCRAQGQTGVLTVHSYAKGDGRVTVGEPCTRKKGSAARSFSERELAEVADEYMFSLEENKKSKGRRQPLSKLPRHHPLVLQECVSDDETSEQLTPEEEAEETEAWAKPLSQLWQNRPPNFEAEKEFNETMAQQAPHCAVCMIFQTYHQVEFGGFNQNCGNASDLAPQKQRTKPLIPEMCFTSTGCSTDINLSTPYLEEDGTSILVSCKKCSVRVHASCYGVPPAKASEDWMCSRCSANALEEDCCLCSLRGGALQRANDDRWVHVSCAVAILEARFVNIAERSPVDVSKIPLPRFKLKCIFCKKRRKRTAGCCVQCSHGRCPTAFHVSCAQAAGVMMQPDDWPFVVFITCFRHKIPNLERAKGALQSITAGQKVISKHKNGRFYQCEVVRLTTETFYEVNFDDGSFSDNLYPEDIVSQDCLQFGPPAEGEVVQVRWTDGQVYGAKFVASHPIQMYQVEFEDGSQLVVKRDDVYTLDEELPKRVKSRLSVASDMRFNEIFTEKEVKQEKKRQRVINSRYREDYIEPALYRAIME
BAZ2B inh = qHTS Assay for Inhibitors of BAZ2B; AID 504333, 2011; AlphaScreen BAZ2B-H3K14Ac peptide displacement; actives 4.4% (n = 360,000); Bromodomain adjacent to zinc finger domain protein 2B (Homo sapiens), Q9UIF8; Potency, µM (titrated, usually from 114 µM), hits mostly inhibitors; note: nearly all actives have a fitted effect of over 60% in size
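Inhibition is scored as reduced AlphaScreen emission. The BAZ2B/b-H3(5-23)K14Ac complex (50 nM each) in PBS pH 7.4, 0.01% Tween-20 meets compound (up to 110 uM) for 30 min at RT before bead addition.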
HP1b chromo inh = HTS for Inhibitors of HP1-beta Chromodomain Interactions with Methylated Histone Tails; Chromobox protein homolog 1 (Homo sapiens), P83916; Potency, µM (doses to about 114 µM), most hits filed as inhibitors; actives 0.56% (n = 390,000); AID 540317, 2011; AlphaScreen HP1-beta / biotin-H3K9me3 peptide binding; note: nearly all actives have a fitted effect of over 70% in size
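AlphaScreen: HP1-beta (50 nM) preformed 30 min with biotin-H3(1-18)K9me3 peptide (50 nM) in PBS pH 7.4, 0.01% Tween-20. Compound added for 30 min at RT, then streptavidin donor/nickel chelate acceptor beads (10 ug/mL) for 30 min.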
Sfp PPTase inh = qHTS Assay for Inhibitors of Bacillus subtilis Sfp phosphopantetheinyl transferase (PPTase). Biochemical Sfp PPTase activity, qHTS. Potency, µM, usual class: inhibitors. actives 3.5% (n = 310,000). AID 1490, 2009;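 note: the enzyme is Sfp with the accession as filed and its product quenches rhodamine fluorescence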
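After 15 min at room temperature with compound, 15 nM Sfp received 5 uM rhodamine-CoA plus 12.5 uM BHQ-2-ybbR (50 mM Hepes pH 7.6, 10 mM MgCl2). Rate came from the fluorescence difference over 30 min, ex 525/em 598 nm.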
PLK1 PBD block = qHTS for Inhibitors of PLK1-PDB (polo-like kinase 1 - polo-box domain): Primary Screen; actives 2.8% (n = 360,000); Plk1 PBD binding of FITC phosphopeptide, fluorescence polarization; AID 720504, 2013; Potency, µM, actives largely listed as inhibitors; Serine/threonine-protein kinase PLK1 (Homo sapiens), P53350; note: series mostly up to about 57 µM; nearly all actives have a fitted effect of over 65% in size
Large screens that a line does not name were inactive; ! = not active in a repeat. Calls come from the whole dose curve; as a rule, active = well fitted curve in the direction sought with a large enough effect; inconclusive = small, poorly fitted or top-dose-only effect, or another doubt; inactive = no such curve, though single readings can be large; an effect the other way counts as inactive or inconclusive.

COc1ccc(NC(=O)c2cc(C3CC3)on2)c(OC)c1	G9a block 45µM
COc1cccc(-c2nnc3n(Cc4ccccc4Cl)c(=O)c4ccccc4n23)c1O	none (no result: Sfp PPTase inh, PLK1 PBD block)
CC(=O)N1c2ccc(S(=O)(=O)N3CCCCCC3)cc2CC1C(=O)NCc1ccc(Cl)cc1 (stereo not given)	none (no result: Sfp PPTase inh, PLK1 PBD block)
CCCC(=O)Nc1ccc2nc(SCC(=O)Nc3nccs3)sc2c1	G9a block inconclusive, JMJD2A Tudor 79µM, BAZ2B inh inconclusive
O=C(COc1ccc(Cl)cc1Cl)NCC1(N2CCOCC2)CCCCC1	none (no result: G9a block, BAZ2B inh, Sfp PPTase inh)
Cc1cccnc1NC(N)=S	none
COc1ccccc1Nc1nc(NCC2CCCO2)c2ccccc2n1 (stereo not given)	JMJD2A Tudor 50µM, PLK1 PBD block inconclusive
CCCCOC(=O)C1C2CCC(O2)C1C(=O)OCC (stereo not given)	none (no result: G9a block, BAZ2B inh, Sfp PPTase inh)
COc1cc(OC)cc(C(=O)NNC(=S)Nc2ccccc2OC)c1	G9a block 39.8µM
Cc1ccccc1NC(=O)CSc1nnc(-c2ccco2)n1N	G9a block 7.94µM, HP1b chromo inh inconclusive, PLK1 PBD block 18.9µM (no result: Sfp PPTase inh)
CC(C)CCn1c(=O)c2sccc2n2c(CCCC(=O)NC(C)c3ccccc3)nnc12 (stereo not given)	none (no result: Sfp PPTase inh, PLK1 PBD block)
CCn1c(SCC(=O)Nc2ccc3c(c2)c2ccccc2n3CC)nnc1-c1ccco1	JMJD2A Tudor 28.2µM, HP1b chromo inh 15.8µM, PLK1 PBD block 26.7µM
CN(C)CCN(C(=O)c1ccc2ccccc2c1)c1nc2ccc(F)cc2s1	G9a block 44.7µM, JMJD2A Tudor inconclusive
Cn1c(-c2ccc(F)cc2)cnc1SCC(=O)N1CCCc2ccccc21	G9a block 45µM, BAZ2B inh 32µM, HP1b chromo inh inconclusive, PLK1 PBD block inconclusive
O=c1[nH]cccc1-c1nc2cc(Cl)ccc2n1Cc1ccccc1	G9a block 71µM
Cn1ncc(Cl)c1C(=O)N/N=C/c1cccc(OC2CSC2)c1	BAZ2B inh 79µM
CC1CCN(S(=O)(=O)c2cc(C(=O)Nc3ccccn3)ccc2Br)CC1	none (no result: Sfp PPTase inh)
Cc1c(NC(=O)c2cc(-n3cnnc3)ccc2Cl)cccc1-c1nc2ccccc2o1	G9a block 2.51µM
CCNC(=O)NC(=O)CSc1ccc(S(=O)(=O)N2CCOCC2)cn1	none (no result: G9a block, BAZ2B inh, Sfp PPTase inh)
O=C(O)c1ccc2[nH]c3c(c2c1)CCCC3	none
COc1ccc(C(=O)NC(Cc2c[nH]c3ccccc23)C(=O)O)cc1 (stereo not given)	none
NC(=O)c1ccccc1NC(=O)CS(=O)(=O)Cc1ccccc1	PLK1 PBD block 24µM
Cc1ccc(S(=O)(=O)N2[C@H](CC(=O)OCc3ccccc3)OC[C@@H]2C(C)C)cc1	none (no result: G9a block, JMJD2A Tudor, BAZ2B inh, HP1b chromo inh, Sfp PPTase inh)
CC(=O)NN1C(=O)/C(=C\c2ccc(Br)o2)SC1=S	G9a block 39.8µM, BAZ2B inh inconclusive, HP1b chromo inh inconclusive, Sfp PPTase inh 56.2µM, PLK1 PBD block inconclusive
O=C(Nc1ccccc1)C(Cc1cccs1)c1nn[nH]n1 (stereo not given)	none
Cc1ccccc1C1=Nn2c(nnc2-c2ccco2)SC1	G9a block 28µM, Sfp PPTase inh inconclusive
O=C1CC(c2ccco2)CC(O)=C1C=Nc1cc(Cl)ccc1O (stereo not given)	G9a block inconclusive, JMJD2A Tudor 79µM, BAZ2B inh 45µM, HP1b chromo inh inconclusive
COc1ccc(/C=C/C(=O)OCC(=O)Nc2c(C)cccc2C)cc1	none
O=C(CSc1nnc(NC(=O)C2CC2)s1)NCc1cccs1	none
Cc1cccc(NC(=O)CCN2CCN(C)CC2)c1	G9a block inconclusive, PLK1 PBD block inconclusive
Cc1cccc(C2NC(=O)c3c(sc4c3CCN(C)C4)N2)c1O (stereo not given)	G9a block inconclusive (no result: Sfp PPTase inh, PLK1 PBD block)
O=[N+]([O-])c1cccc(/C=N/n2cnnc2)c1O	none
Clc1cnc(N/N=C/c2ccncc2)c(Cl)c1	none
COc1ccc(NC(=O)C(=O)Nc2cccc3cccnc23)c(OC)c1	none
CN1CCC/C1=C/C=C1\SC(=S)NC1=O	G9a block 10µM, BAZ2B inh inconclusive, Sfp PPTase inh 28.2µM
Cc1cn2c(=O)cc(COC(=O)c3ccc(NC(=O)c4ccccc4C)cc3)nc2s1	none (no result: Sfp PPTase inh, PLK1 PBD block)
COc1ccc(N(CC(=O)Nc2ccccc2F)S(=O)(=O)c2ccc(C)c([N+](=O)[O-])c2)cc1	G9a block inconclusive
O=C(CSCCSCC(=O)c1ccco1)c1ccco1	G9a block 10µM, BAZ2B inh inconclusive, Sfp PPTase inh 45µM (no result: JMJD2A Tudor, HP1b chromo inh, PLK1 PBD block)
O=C1NC(=O)C(c2ccccc2[N+](=O)[O-])=C1Nc1ccc(O)c(Cl)c1	G9a block 1.5µM, JMJD2A Tudor inconclusive, BAZ2B inh 50µM, Sfp PPTase inh 56µM!
Clc1ccc(OCCN2CCOCC2)cc1	none
Cc1cc(C)c(C)c(OCCCCN(C)Cc2ccccc2)c1	G9a block 10µM, JMJD2A Tudor 11.2µM, BAZ2B inh 50.1µM, HP1b chromo inh inconclusive
CNC(=O)c1[nH]cnc1C(=O)NCC(=O)OC(C)(C)C	G9a block inconclusive
N=C1/C(=C\c2ccc(SCc3ccco3)o2)C(=O)N=C2SC=NN12	JMJD2A Tudor inconclusive, BAZ2B inh inconclusive, Sfp PPTase inh 79µM, PLK1 PBD block inconclusive
CCc1sc(C(=O)NCc2ccco2)cc1C	none
Cc1ccc(N(CC(=O)NCc2ccco2)C(=O)CCC(=O)Nc2nccs2)c(C)c1	G9a block 71µM
CCCCCC(=O)Nc1cccc(C2=NOC3(C2)C[C@H](C(N)=O)N(C(=O)CC#N)C3)c1 (stereo not given in full)	G9a block inconclusive, BAZ2B inh 56µM (no result: JMJD2A Tudor, HP1b chromo inh, PLK1 PBD block)
Clc1ccc(-c2cn3nc4c(nc3n2)CCCC4)cc1	G9a block inconclusive, Sfp PPTase inh inconclusive, PLK1 PBD block inconclusive
